Experimental data from the supplement of paper PMC10981050.
Several values for one entry are separate records, joined by “and”; a condition that tells them apart may be missing. Identical values can stand only once. Counter-ions that a name gives are not always drawn.

How the values were obtained:
Assay in all cases: cell viability relative to vehicle control; higher = less cytotoxic
Details in all cases: 10 µM
[1] = tested on: K562
Outline: (§1)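 Mutant clones made by CRISPR editing and their isogenic wild-type counterparts, from four leukaemia lines, were exposed to a single 10 µM dose of each library compound for 48 h. The supernatant was then removed and CellTiter-Glo luminescence was read. Viability was reported as percent of the on-plate vehicle control.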

[2] = tested on: MARIMO
Outline: as §1

[3] = tested on: MOLM14
Outline: as §1

[4] = tested on: OCI-AML2
Outline: as §1

Row | SMILES | cell viability ([1]; SRSF2 genotype: SRSF2 P95H/wt) | cell viability ([1]; SRSF2 genotype: SRSF2 wt/wt) [%] | cell viability ([2]; SRSF2 genotype: SRSF2 P95H/wt) [%] | cell viability ([2]; SRSF2 genotype: SRSF2 wt/wt) [%] | cell viability ([3]; SRSF2 genotype: SRSF2 P95H/wt) [%] | cell viability ([3]; SRSF2 genotype: SRSF2 wt/wt) [%] | cell viability ([4]; SRSF2 genotype: P95H/wt) [%] | cell viability ([4]; SRSF2 genotype: wt/wt) [%]
1 | NC(=O)c1ccc(-c2nc(-c3ccccn3)c(-c3ccc4c(c3)OCO4)[nH]2)cc1 | 103% and 105% | 97.9 | 100 | 106 | 102 | 97.9 | 109 | 98.3
2 | COc1cc2ncnc(Nc3ccc(Oc4ccccc4)cc3C)c2cc1OC | 68% and 80.2% | 79.3 | 81.1 | 66 | 37.5 | 29.9 | 45.6 | 43
3 | Cc1cc(C)nc(NS(=O)(=O)c2ccc(NC(=S)NC(=O)COc3ccc(Br)cc3Cl)cc2)n1 | 91.4% and 83.1% | 85.5 | 82.3 | 90.7 | 83.5 | 91.1 | 88.6 | 84.6
4 | COc1cc2c3cc1Oc1c(OC)c(OC)cc4c1[C@@H](Cc1ccc(O)c(c1)Oc1ccc(cc1)C[C@@H]3N(C)CC2)N(C)CC4 [Berbamine (dihydrochloride)] | 72.6% and 53.2% | 66.9 | 70.8 | 72.8 | 68.2 | 78.2 | 57.1 | 60.4
5 | CC(C)C[C@H](NC(=O)[C@H](CCc1ccccc1)NC(=O)CN1CCOCC1)C(=O)N[C@@H](Cc1ccccc1)C(=O)N[C@@H](CC(C)C)C(=O)[C@@]1(C)CO1 [Carfilzomib (PR-171)] | 2.27% and 2.75% | 1.72 | 0.54 | 1.08 | 0.49 | 0.49 | 0.45 | 0.57
6 | CC(C)(C)NC(=O)[C@H]1CC[C@H]2[C@@H]3CC[C@H]4NC(=O)C=C[C@]4(C)[C@H]3CC[C@]12C [Finasteride] | 103% and 99% | 97.5 | 94.3 | 105 | 101 | 102 | 99.7 | 106
7 | CCC(=O)NS(=O)(=O)c1ccc(-c2c(-c3ccccc3)noc2C)cc1 [Parecoxib] | 100% and 96.7% | 97.5 | 101 | 108 | 101 | 101 | 88.3 | 99.7
8 | CCCCC(=O)O[C@]1(C(=O)CO)[C@@H](C)C[C@H]2[C@@H]3CCC4=CC(=O)C=C[C@]4(C)[C@@]3(F)[C@@H](O)C[C@@]21C [Betamethasone valerate (Betnovate)] | 94.9% and 101% | 94.8 | 96.9 | 110 | 90.8 | 93.7 | 94.5 | 116
9 | OCC1(O)COc2cc(O)ccc2-c2cc(O)c(O)cc2C1 (stereo unspecified) [Protosappanin B] | 93.9% and 95.9% | 95.7 | 100 | 97.1 | 102 | 96.2 | 97.3 | 99.5
10 | Cc1cc(Nc2ncc(Cl)c(Nc3ccccc3S(=O)(=O)C(C)C)n2)c(OC(C)C)cc1C1CCNCC1 [Ceritinib (LDK378)] | 0.29% and 0.22% | 0.14 | 0.2 | 0.23 | 0.06 | 0.11 | -0.03 | 0.01
11 | CC(C)=CCC[C@](C)(O)[C@H]1CC[C@]2(C)[C@@H]1[C@H](O)C[C@@H]1[C@@]3(C)CC[C@H](O)C(C)(C)[C@@H]3[C@@H](O)C[C@]12C [(20S)-Protopanaxatriol] | 90.2% and 89.5% | 101 | 96.1 | 105 | 106 | 106 | 107 | 101
12 | COc1cc(C=O)ccc1O [Vanillin] | 94.2% and 102% | 99.7 | 102 | 105 | 103 | 102 | 105 | 97.5
13 | COc1cc2ncnc(Sc3nnc(C)s3)c2cc1OC | 52.4% and 59.1% | 73.6 | 42 | 42.1 | 5.68 | 3.57 | 3.76 | 16.7
14 | CCOC(=O)Nc1cc(-c2ccc(C)c(NS(C)(=O)=O)c2)nn2c(C)nnc12 [Bromosporine] | 33.4% and 42% | 49.7 | 9.42 | 13.9 | 3.2 | 1.48 | 1.03 | 4.94
15 | Cc1cc(C)nc(O)n1.O=C(Nc1ccc([N+](=O)[O-])cc1)Nc1ccc([N+](=O)[O-])cc1 [Nicarbazin] | 100% and 101% | 110 | 97 | 106 | 103 | 101 | 120 | 97.1
16 | COc1cc(OC)cc(N(CCNC(C)C)c2ccc3ncc(-c4cnn(C)c4)nc3c2)c1 | 5.81% and 13.7% | 12.4 | 50.6 | 54.4 | 34.8 | 34.9 | 24.7 | 31.9
17 | COC(=O)Nc1nc2cc(C(=O)c3cccs3)ccc2[nH]1 [Nocodazole] | 12.2% and 32.6% | 34.7 | 7.65 | 8.94 | 1.15 | 3.4 | 5.25 | 7.85
18 | CC1CNC(=O)NC1=O (stereo unspecified) [Dihydrothymine] | 102% and 110% | 97.3 | 96.7 | 108 | 97.7 | 103 | 94 | 105
19 | O=C(O)CCCc1ccccc1 [Sodium Phenylbutyrate] | 110% and 98.8% | 105 | 100 | 109 | 96.9 | 102 | 94.8 | 100
20 | OCc1ccc(O)cc1 [4-Hydroxybenzyl alcohol] | 108% and 106% | 111 | 98 | 112 | 108 | 109 | 111 | 95.3
21 | CC(=O)O[C@@H]1C[C@@]23C[C@@]24CC[C@H](O[C@@H]2OC[C@@H](O)[C@H](O)[C@H]2O)C(C)(C)[C@@H]4CC=C3[C@]2(C)C[C@@H]3OC4(C[C@@H](C)[C@@H]3[C@@]12C)OC(O)C1(C)OC41 (stereo partly specified) [Cimicifugoside] | 110% and 103% | 105 | 109 | 111 | 108 | 106 | 99 | 96

Row | SMILES | cell viability ([1]; SRSF2 genotype: SRSF2 P95H/wt) | cell viability ([1]; SRSF2 genotype: SRSF2 wt/wt) [%] | cell viability ([2]; SRSF2 genotype: SRSF2 P95H/wt) [%] | cell viability ([2]; SRSF2 genotype: SRSF2 wt/wt) [%] | cell viability ([3]; SRSF2 genotype: SRSF2 P95H/wt) [%] | cell viability ([3]; SRSF2 genotype: SRSF2 wt/wt) [%] | cell viability ([4]; SRSF2 genotype: P95H/wt) [%] | cell viability ([4]; SRSF2 genotype: wt/wt) [%]
22 | C[C@H](Nc1ncnc2nc[nH]c12)c1cc2cccc(Cl)c2c(=O)n1-c1ccccc1 [Duvelisib (IPI-145, INK1197)] | 93.1% and 95.6% | 94.3 | 67.6 | 62.3 | 50.2 | 51.6 | 28.7 | 38
23 | COCC(=O)Nc1cc(Sc2ccccc2)ccc1N=C(NC(=O)OC)NC(=O)OC [Febantel] | 98.1% and 91.8% | 97.1 | 98.9 | 107 | 97.9 | 110 | 98.3 | 102
24 | C[C@H]1COc2c(N3CCN(C)CC3)c(F)cc3c(=O)c(C(=O)O)cn1c23 [Levofloxacin (Levaquin)] | 95.5% and 83.8% | 87.5 | 90.4 | 101 | 95.2 | 88 | 87.3 | 88.3
25 | O[C@H]1[C@H]2c3cc4c(cc3CN3CCC(=C[C@@H]1O)[C@H]23)OCO4 [Lycorine] | 18.3% and 25.2% | 27.9 | 23 | 20.6 | 18.2 | 7.75 | 0.46 | 1.41
26 | CC(C)=CCC[C@](C)(O[C@@H]1O[C@H](CO)[C@@H](O)[C@H](O)[C@H]1O)[C@H]1CC[C@]2(C)[C@@H]1[C@H](O)C[C@@H]1[C@@]3(C)CC[C@H](O)C(C)(C)[C@@H]3[C@@H](O[C@@H]3O[C@H](CO)[C@@H](O)[C@H](O)[C@H]3O[C@@H]3O[C@@H](C)[C@H](O)[C@@H](O)[C@H]3O)C[C@]12C [Ginsenoside Re] | 103% and 101% | 101 | 99.2 | 105 | 101 | 106 | 97.4 | 107
27 | CC(C)=CCC[C@@H](C)CC=O [Citronellal] | 104% and 96.5% | 112 | 96.2 | 102 | 103 | 106 | 105 | 114
28 | CCCCCCNC(=O)Nc1ccc(S(=O)(=O)Nc2ccc(CCNC[C@H](O)COc3ccc(O)cc3)cc2)cc1 | 72.8% and 83.3% | 82.8 | 89.2 | 91.4 | 75.5 | 75.4 | 74.2 | 71
29 | CNCC[C@@H](Oc1ccccc1C)c1ccccc1 [Atomoxetine HCl] | 111% and 112% | 108 | 100 | 94.9 | 101 | 106 | 115 | 94.6
30 | CC[C@H]1OC(=O)[C@H](C)[C@@H](O[C@H]2C[C@@](C)(OC)[C@@H](O)[C@H](C)O2)[C@H](C)[C@@H](O[C@@H]2O[C@H](C)C[C@H](N(C)C)[C@H]2O)[C@](C)(O)C[C@@H](C)C(=O)[C@H](C)[C@@H](O)[C@]1(C)O [Erythromycin] | 99.5% and 99.1% | 97.1 | 101 | 98.2 | 104 | 99.6 | 106 | 103
31 | O.O=C([O-])c1ncccc1O.O=C([O-])c1ncccc1[O-].[H+].[O]=[V][OH] [VO-Ohpic trihydrate] | 100% and 92.1% | 95.5 | 106 | 102 | 122 | 110 | 121 | 119
32 | COc1nc(C)nc(Cl)c1NC1=NCCN1 [Moxonidine] | 101% and 86.7% | 84.3 | 87.2 | 95.5 | 89.9 | 94.8 | 97.5 | 89.6
33 | c1ccc2c(Oc3nc(Nc4ccc(N5CCOCC5)cc4)c4ncn(C5CCCCC5)c4n3)cccc2c1 [Purmorphamine] | 91.9% and 105% | 98.2 | 86.5 | 94.4 | 45.9 | 48.7 | 58.9 | 64
34 | O=c1c(N=Nc2nccs2)c(-c2ccccc2)[nH]n1-c1nc(-c2ccccc2)cs1 | 88.4% and 89.2% | 88.4 | 94.2 | 106 | 92.9 | 95.9 | 103 | 105
35 | O=c1ccc2ccc(O)c(O)c2o1 [Daphnetin] | 79.5% and 82.3% | 83.5 | 75.2 | 89 | 84.4 | 93.2 | 81.4 | 86.2
36 | CC=Cc1cc(OC)c2c(c1)C(C)C(c1ccc(O)c(OC)c1)O2 (stereo unspecified) [Dehydrodiisoeugenol] | 90.2% and 91.2% | 90.4 | 89.4 | 95.5 | 83.3 | 97.8 | 75.8 | 78.8
37 | O=c1cc(-c2ccc(O)c(O)c2)oc2cc(O)cc(O)c12 [Luteolin] | 90.8% and 84.6% | 85.5 | 65.7 | 82.6 | 53 | 57 | 67.3 | 58.9
38 | COC(=O)C=Cc1ccc(O)c(OC)c1 [Ferulic acid methyl ester] | 106% and 99.9% | 108 | 95.4 | 104 | 105 | 104 | 104 | 104
39 | OCCn1cc(-c2ccc3c(c2)CC/C3=N\O)c(-c2ccncc2)n1 | 110% | 111 | 85 | 73 | 89.8 | 94 | 94.4 | 80.8
40 | COc1ccc(C(NC(=O)c2cnc(-c3cccnn3)[nH]c2=O)c2ccc(OC)cc2)cc1 | 115% and 108% | 111 | 99 | 99.6 | 104 | 104 | 106 | 113
41 | CC(C)=CCCC(C)(O)C1CCC2(C)C1C(O)CC1C3(C)CCC(O)C(C)(C)C3CCC12C [(20S)-Protopanaxadiol] | 98% and 105% | 107 | 96.7 | 109 | 102 | 102 | 115 | 93.5
42 | Cn1cc(C2=C(c3ccc(Cl)cc3Cl)C(=O)NC2=O)c2ccccc21 | 97.9% and 94.8% | 94.2 | 94.7 | 105 | 103 | 99.1 | 95.8 | 107
